# Source: PubChem (National Center for Advancing Translational Sciences (NCATS))
# HP1b binding inh – blocks HP1-beta chromodomain binding to methylated histone tails; AlphaScreen HP1-beta / biotin-H3K9me3 peptide binding; 0.56% of 390,000 active; Potency, µM (top dose mostly 114 µM), without a hit: top-dose activity change, negative = inhibition, most hits filed as inhibitors; also: nearly all actives have a fitted effect of over 70% in size
#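 Compound inhibition of the preformed complex between 50 nM HP1-beta and 50 nM biotinylated H3K9me3 peptide was read by AlphaScreen. Buffer was PBS pH 7.4 with 0.01% Tween-20. Incubations ran 30 min at room temperature, with 10 ug/mL donor/acceptor beads.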
# G9a block – blocks human histone lysine methyltransferase G9a | Q96KQ7 | G9a H3K9 monomethylation, AlphaScreen, 2 h | Potency, µM (highest dose often 102 µM), inactives show at the highest dose activity, negative = inhibition, hits mostly inhibitors | 8.8% of 350,000 active; also: % is scaled to controls: 0 for no effect and ±100 for the full control effect; nearly all actives have a fitted effect of over 75% in size
#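 AlphaScreen read-out: biotin-H3K9 peptide (500 nM) methylation by 20 nM enzyme with 20 uM SAM, 2 h at room temperature after 15 min compound preincubation; anti-monomethyl H3K9 antibody plus donor/acceptor beads, 10 min dark.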
# BAZ2B inh – blocks human BAZ2B. AID 504333. 4.4% of 360,000 active. Q9UIF8. AlphaScreen BAZ2B-H3K14Ac peptide displacement. Potency, µM (series often up to 114 µM), for inactives: at the highest dose activity change, negative = inhibition, hits mostly inhibitors; also: % is scaled to controls: 0 for no effect and ±100 for the full control effect; nearly all actives have a fitted effect of over 60% in size
#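 Inhibition is scored as reduced AlphaScreen emission. The BAZ2B/b-H3(5-23)K14Ac complex (50 nM each) in PBS pH 7.4, 0.01% Tween-20 meets compound (up to 110 uM) for 30 min at RT before bead addition.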
# JMJD2A Tudor inh – JMJD2A Tudor domain (human) inhibition | O75164 | AlphaScreen JMJD2A-Tudor / H3K4me3 peptide binding | Potency, µM (series often up to 114 µM), inactives show at the highest dose activity change, negative = inhibition, actives largely listed as inhibitors | 4.4% of 390,000 active | AID 504339; also: % is scaled to controls: 0 for no effect and ±100 for the full control effect; nearly all actives have a fitted effect of over 50% in size
# Sfp PPTase inh – Sfp phosphopantetheinyl transferase inhibition. Q9F4F7. Biochemical Sfp PPTase activity, qHTS. Potency, µM, without a hit: largest response in the series, negative = inhibition, most hits filed as inhibitors. 3.5% of 310,000 active;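 also: the enzyme is Sfp with the accession as filed and its product quenches rhodamine fluorescence; 0% = enzyme reaction without inhibitor and -100% = no enzyme wells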
#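 Compounds were incubated with enzyme (final 15 nM) for 15 min at room temperature before substrate addition started the reaction. Fluorescence at 525 nm excitation, 598 nm emission was recorded immediately and after 30 minutes.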
# PLK1 PBD inh – inhibitors of human PLK1 polo-box domain binding | P53350 | Plk1 PBD binding of FITC phosphopeptide, fluorescence polarization | Potency, µM, for inactives: max response, negative = inhibition, hits mostly inhibitors | 2.8% of 360,000 active; also: series mostly up to about 57 µM; % is scaled to controls: 0 for no effect and ±100 for the full control effect; nearly all actives have a fitted effect of over 65% in size
# Numbers without * were called inactive; ? = inconclusive; nt = no result given; ! = not active in a repeat; [ ] = remark or other dose. Shown are actives, neighbours in structure and some others; about 12% of the full set was active somewhere. Calls follow the shape of the dose curve; as a rule, active = well fitted curve in the direction sought with a large enough effect; inconclusive = small, poorly fitted or top-dose-only effect, or another doubt; inactive = no such curve, though single readings can be large; an effect the other way counts as inactive or inconclusive. Potency is read from the fitted curve at half-maximal effect.
SMILES,HP1b binding inh,G9a block,BAZ2B inh,JMJD2A Tudor inh,Sfp PPTase inh,PLK1 PBD inh
O=C1C2=C(Nc3ccccc3SC2c2ccco2)c2ccccc21 (stereo not given),22.4µM*,?,35.5µM*,35.5µM*,?,?
CCOc1cc(/C=C2\C(=O)N(Cc3ccco3)C(C)=C2C(=O)OC)ccc1O,20µM*,8.91µM*,50.1µM*,17.8µM*,20µM*,2.1%
CCN1CCN(c2ccc(S(=O)(=O)N3CCCCC3)cc2NC(=O)CC(C)c2ccccc2)CC1 (stereo not given),-0.5%,50.1µM*,-8.3%,-29.0%,nt,-3.7%
Cc1ccc(C(=O)O)cc1NC(=S)NC(=O)c1ccc(COc2ccccc2)cc1,6.9%,nt,50.1µM*,?,50.1µM*,?
COc1ccc(C(CNC(=O)C(Cc2ccccc2)NC(N)=O)N(C)C)cc1 (stereo not given),27.6%,39.8µM*,-14.6%,-9.7%,6.8%,-12.7%
C=CCNC(=S)NNc1nc2c(c(=O)[nH]1)C1(CCCC1)Cc1ccccc1-2,-20.2%,?,?,?,?,?
Cc1cc(C(=O)NCc2ccccc2)c(=O)[nH]c1C,19.7%,-8.4%[59 µM],nt,21.1%,16.8%,-5.1%
O=C1CC(/C=C/c2ccccn2)=Nc2ccccc2N1,-15.1%,44.7µM*,?,44.7µM*,-35.4%,?
CCCCSc1nc2c([nH]1)c(=O)n(C)c(=S)n2C,22.9%,nt,nt,-8.3%,nt,-11.4%
CC/C=C/[C@@H](c1ccccc1)[C@H](C)C(O)CC(=O)SC(C)(C)C (stereo not given in full),79.4%,nt,nt,48.3%,10.7%,nt
CCCCN(CC)CCCNC(=O)c1c(C)oc2ncnc(N3CCOCC3)c12,17.2%,-1.5%[59 µM],8.9%[57.1 µM],-16.5%,nt,nt
CCOc1ccc(NC(=O)CC2C(=O)N(CC)C(=S)N2CCNC(C)=O)cc1 (stereo not given),13.3%,-5.8%,3.6%,-6.6%,1.9%,-3.8%
Cc1cc(N2C(=O)C(O)=C(C(=O)c3ccco3)C2c2cccc(Cl)c2)no1 (stereo not given),-0.8%[57 µM],-10.6%[0.0925 µM],?,-24.0%,-12.6%,-17.7%
CCCCN(CC)C(=O)c1cc2c(=O)n3cccc(C)c3nc2n1C,33.7%,7.3%[59 µM],0.1%,-3.6%,nt,nt
O=C(NCCc1ccc(Cl)cc1)c1ccc(CS(=O)Cc2ccc(Cl)cc2)o1 (stereo not given),40.0%,-13.7%,-38.1%,-16.5%,7.0%,-1.1%
O=C(C1CCCO1)N1CCN(C(c2ccccc2)c2ccccc2)CC1 (stereo not given),21.9%,8.91µM*,3.4%,-4.3%,-5.9%,-2.0%
COCCNC(=S)NC12CC3CC(CC(C3)C1)C2,39.9%,19.1%[2.33 µM],-9.7%,-2.2%,16.0%,-2.7%
O=C(C1CCC(=O)N(C2CCCC2)C1)N1CCN(c2ccccc2Cl)CC1 (stereo not given),64.2%,-0.3%,-9.7%[57.1 µM],0.7%,0.1%,-7.3%
CN(C)c1ccc(CNC(=O)C2CCN(C(=O)c3ccc(-n4ccc5ccccc54)s3)CC2)cc1,?,?,-29.1%,17.8µM*,nt,nt
COC(=O)c1cc(S(=O)(=O)N2CCCCCC2)c[nH]1,29.5%,4.7%,-0.7%,-10.3%,13.8%,4.3%
Cc1ccc2c(=O)cc(C(=O)Nc3ccc(S(=O)(=O)Nc4onc(C)c4C)cc3)oc2c1C,9.9%,-37.4%[59 µM],-33.5%,56.2µM*,nt,nt
COc1ccc(C(C[N+](=O)[O-])c2c(-c3ccccc3)cc3ccccn23)c(OC)c1 (stereo not given),0.0%,10µM*,79.4µM*,?,44.7µM*,-14.2%
O=C(NC(=S)Nc1nc(-c2ccccc2)cs1)c1ccco1,9.7%,27.5%[59 µM],-24.9%,-8.4%,50.1µM*,-8.0%
CN(C)/N=C/c1cc([N+](=O)[O-])ccc1O,38.1%,-30.0%,?,-25.2%,17.0%,0.1%
CC(=O)c1ccc2c(c1)C1C=CCC1C(c1cc3c(cc1Br)OCO3)N2 (stereo not given),9.6%,24.8%[2.33 µM],-32.3%,-30.6%,nt,-18.2%
SMILES,HP1b binding inh,G9a block,BAZ2B inh,JMJD2A Tudor inh,Sfp PPTase inh,PLK1 PBD inh
CCCC(=O)N(Cc1cc(=O)[nH]c2ccccc12)c1ccccc1C,1.5%,35.5µM*,0.3%,?,-13.3%,5.1%
Cc1ccc(C2/C(=C(\O)c3ccc4c(c3)OCCO4)C(=O)C(=O)N2Cc2cccnc2)cc1 (stereo not given),27.5%,56.2µM*,-19.8%[57.1 µM],-30.1%,14.8%,-2.1%
COC(=O)C1Cc2c([nH]c3ccccc23)CN1C(C)=O (stereo not given),-21.0%,50.1µM*,-33.6%,-28.7%,-13.9%,-15.5%
COc1ccc(-c2nc(CN3CCC(C(=O)NCC4CCCO4)CC3)c(C)o2)cc1OC (stereo not given),2.0%,19.3%,-3.7%,-22.9%,14.7%,21.2µM*
O=Cc1ccccc1OCc1ccc2c(c1)OCO2,75.5%,nt,62.2%,26.8%,1.4%,-17.3%
Cc1c(Cc2ccccc2)sc(NC(=O)C(C)(C)C)c1C(N)=O,?,14.1µM*,?,-34.7%,20µM*,18.9µM*
COc1ccc(NC(=O)Nc2c(C)n(C)n(-c3ccccc3)c2=O)cc1OC,14.1%,3.1%,-12.8%,-8.3%,11.1%,-3.5%
Cc1c(Cc2ccccc2)sc(/N=C/c2ccc3ccccc3c2)c1C(N)=O,8.2%,20µM*,8.5%,?,-25.2%,?
O=C1C(=O)N(CCN2CCOCC2)C(c2ccccc2)/C1=C(\O)c1ccc2c(c1)OCCO2 (stereo not given),9.2%,?,-15.0%,?,11.5%,-1.3%
Nc1cnccc1C(=O)O,22.9%,?,?,?,25.1µM*,?
Cn1cccc1Cc1nnc(SCC(=O)Nc2nccs2)n1CCc1ccccc1,18.1%,50.1µM*,?,?,79.4µM*,-7.3%
COc1cc(OC)c2c(-c3ccccc3)cc(=O)oc2c1C(CC(=O)N1CCN(c2ccccc2)CC1)c1ccc(N(C)C)cc1 (stereo not given),?,?,8.91µM*,6.31µM*,-13.0%,-0.2%
Cc1oc(-c2ccccc2Cl)nc1CS(=O)(=O)CC(=O)N1CCOCC1,16.4%,9.3%,10.6%,-9.2%,13.1%,2.5%
Cc1cc(=O)n2nc(-c3ccc(C(F)(F)F)cc3)sc2n1,19.0%,-4.9%[12.7 µM],-5.4%,8.5%,-2.5%,-8.0%
COc1ccc(/C=N/c2oc(C)c(C)c2C#N)c(OC)c1,32.4%,50.1µM*,-8.2%,11.7%,-5.0%,2.3%
Cc1c2ccccc2c(C)c2c1ccc1ccccc12,167.9%,300.0%[59 µM],257.0%,94.5%,nt,5.4%
COc1ccc(CCNC(=O)c2ccc(CNS(=O)(=O)c3cc(C)ccc3C)cc2)cc1OC,5.4%,22.4µM*,-5.5%,-20.8%,3.0%,-0.2%
CCN(CC)CCNC(=O)COc1ccc(Cl)cc1Cl,21.2%,?,-8.8%,-13.7%,15.6%,-2.5%
O=c1ccc2cc(O)c(O)cc2o1,19.2%,?,-26.4%,?,56.2µM*!,-14.5%
COc1ccc(Cl)cc1NC(=O)CN(C)C(=O)c1cc2ccccc2cc1O,-9.0%,50.1µM*,?,-35.9%,nt,-7.3%
Cc1ccc(N(C(=O)c2csnn2)C(C(=O)NC2CCCCC2)c2cccnc2)cc1 (stereo not given),16.3%,-6.3%,4.1%,0.0%,17.2%,3.9%
O=C1/C(=C/C=C/c2ccco2)SC(=S)N1NS(=O)(=O)c1ccccc1,10µM*,3.16µM*,7.08µM*,3.55µM*,12.6µM*,10.6µM*
O=C(COc1ccc(Cl)cc1Cl)NCCSc1ccc(Cl)cc1,69.8%,28.2%,50.3%,?,-4.6%,2.99µM*
Cc1ccc(S(=O)(=O)/N=C2/NC(=O)/C(=C\c3ccccc3)S2)cc1,-4.6%,nt,nt,-30.1%,nt,23.8µM*
